From ChEMBL document CHEMBL1157539, “Thousands of chemical starting points for antimalarial lead identification” (Nature, 2010)

The molecules below were run on Plasmodium falciparum (assay: GSK_TCMDC: Inhibition of Plasmodium falciparum Dd2 in whole red blood cells, using parasite LDH activity as an index of growth. Test compounds present at 2uM).
Type: functional
Work on `CC(C)NCc1ccc(-c2ccc(CN3CCCC(c4ccccc4)C3)cc2)c(C(=O)NCC2CCCCC2)c1.O=C(O)C(F)(F)F` (stereo unspecified) yielded an Inhibition of 53%.
`Cl.O=C(/C=C/c1ccc(Cl)c(Cl)c1)N1CCC(CN2CCC(c3c[nH]c4ncccc34)CC2)CC1` was tested, and the Inhibition was 20%.
Work on `CC1CN(c2ccnc3ccc(Sc4ccc(Oc5ccccc5)cc4)cc23)CC(C)N1.Cl` (stereo unspecified) yielded an Inhibition of 99%.
`Cl.c1ccc2c(Nc3ccc(OCCOCCOc4ccc(Nc5c6ccccc6nc6ccccc56)cc4)cc3)c3ccccc3nc2c1` was tested, and the Inhibition was 97%.
`CN=C(NC)c1cccc(NC(=O)C=Cc2ccc(C=CC(=O)Nc3cccc(C(=NC)NC)c3)cc2)c1.Cl` showed an Inhibition of 99%.
`Cc1ccc2cc(NC(=O)CCCCCCCON3C(N)=NC(N)=NC34CCCCC4)ccc2n1.O=C(O)C(F)(F)F` was tested, and the Inhibition was 86%.
In the case of `CCOC(=O)c1ccc(-c2c(C(F)(F)F)noc2-c2cc(CC)c(OC)cc2O)o1`, the Inhibition is reported as 95%.
Molecule `COc1ccc(Nc2ncc3c(-c4cccc(NC(=O)Cc5ccncc5)c4)c[nH]c3n2)cc1OC` has an Inhibition of 87%.
`Br.COc1ccc(CCCON2C(=N)N=C(N)NC2(C)C)cc1` was tested, and the Inhibition was 94%.
`CN(c1ccc(NC(=O)Nc2cc(C(F)(F)F)ccc2F)cc1)c1ccnc(NCCN2CCOCC2)n1.O=C(O)C(F)(F)F` gave an Inhibition of 73%.
For `CS(=O)(=O)Nc1ccc(-c2ccc3ccnc(N)c3c2)cc1.O=C(O)C(F)(F)F`, the Inhibition was 75%.
Work on `O=C(NC1CC1)c1ccc(N2CCC(c3ccccc3)CC2)nc1.O=C(O)C(F)(F)F` yielded an Inhibition of 92%.
In the case of `Cl.N#Cc1ccc2c(c1)CCN(CCC1CCC(NC(=O)Nc3ccnc4ccccc34)CC1)C2` (stereo unspecified), the Inhibition is reported as 77%.
For `COc1cc2nc(NCc3ccc(S(N)(=O)=O)cc3)nc(Nc3ccc(Oc4ccccc4)cc3)c2cc1OC`, the Inhibition was 100%.
`COc1ccc(CCn2c(C3CCCCC3)nc3oc4ccccc4c(=O)c3c2=O)cc1` gave an Inhibition of 66%.
With `O=C(Nc1ccc(C(F)(F)F)cc1)c1ccc(NCCCN2CCCCCC2)c([N+](=O)[O-])c1` the Inhibition was 98%.
Molecule `COc1cccc(CNC[C@@H](O)[C@H](Cc2ccccc2)NC(=O)c2cc(N3CCCC3=O)c3[nH]cc(C(C)C)c3c2)c1` has an Inhibition of 98%.
Molecule `COc1cccc(CNC(=O)NC2CCN(c3ccnc(Nc4ccc(F)cc4)n3)C2)c1` (stereo unspecified) has an Inhibition of 64%.
`COc1cc2nc(Cl)nc(Nc3ccncc3)c2cc1OC.Cl` was tested, and the Inhibition was 33%.
For `COc1ccc(C(=O)CCC(=O)N(Cc2ccc(-c3ccc(CNCCc4ccc(S(C)(=O)=O)cc4)cn3)cc2)Cc2ccc3c(c2)OCO3)cc1F.O=C(O)C(F)(F)F`, the Inhibition was 41%.
In the case of `Cl.N=C(N)c1cc(Cl)cc(NC(=O)Nc2cc(Cl)cc(C(=N)N)c2)c1`, the Inhibition is reported as 92%.
For `Nc1nc(N)c2cc(S(=O)(=O)c3ccc4ccccc4c3)ccc2n1`, the Inhibition was 51%.
In the case of `FC(F)(F)c1cccnc1N1CCC(Nc2nc3cc(Cl)ccc3[nH]2)CC1`, the Inhibition is reported as 39%.
With `COc1ccc(N(c2nc(-c3cc(Cl)ccc3Cl)cs2)C2CCNC2)cc1.O=C(O)C(F)(F)F` (stereo unspecified) the Inhibition was 9%.
Molecule `Br.Cc1cccc(OCCCCON2C(=N)N=C(N)NC2(C)C)c1C` has an Inhibition of 95%.
Work on `CN1CCN(CCCNc2ncc3c(-c4ccc(NC(=O)Nc5cc(C(F)(F)F)ccc5F)c(F)c4)nn(C)c3n2)CC1.O=C(O)C(F)(F)F` yielded an Inhibition of 94%.
`c1ccc(CSC2=NNC(c3ccccn3)S2)cc1` (stereo unspecified) gave an Inhibition of 65%.
With `CN1CCC(c2nc(N)no2)C1.O=C(O)C(=O)O` (stereo unspecified) the Inhibition was 2%.
`COc1ccc2cc(-c3nc(-c4c(Cl)cccc4Cl)[nH]c3-c3ccnc(NCCCN4CCN(C)CC4)c3)ccc2c1.O=C(O)C(F)(F)F` gave an Inhibition of 80%.
`O=C(O)C(F)(F)F.OCCC1CCN(Cc2ccc(-c3ccc(-c4nc5ccccc5[nH]4)cc3)cc2)CC1` showed an Inhibition of 98%.
With `Clc1ccc(Cc2nc3ccccc3[nH]2)cc1Cl` the Inhibition was 2%.
For `COc1ccc(Cn2c(SCc3ccc(C)cc3)nc3cc(OC)c(OC)cc3c2=N)cc1Cl`, the Inhibition was 7%.
Work on `Brc1cc(CNCCCNc2nc3ccccc3[nH]2)sc1Br.Cl` yielded an Inhibition of 21%.
With `CC(C)(C)OC(=O)NCc1ccc(Nc2nnc(-c3ccc(OCC(=O)NC[C@@H]4CC[C@H]5C[C@@H]4C5(C)C)c([N+](=O)[O-])c3)o2)cc1` the Inhibition was 52%.
`Cc1cc2c(cc1C(F)(F)F)N(C(=O)Nc1cc(OCCN(C)C)cc(C(F)(F)F)c1)CC2.Cl` gave an Inhibition of 19%.
In the case of `Clc1ccc2c(NN=Cc3cccnc3)ccnc2c1`, the Inhibition is reported as 86%.
